Lassa entry inh – Lassa virus entry inhibition; AID 540256; Lassa virus pseudotype entry inhibition, cell reporter; hit rate 1.2% among 300,000; Potency, µM (series often up to 37.9 µM), for inactives: top-dose activity change, negative = inhibition, usual class: inhibitors; calls by dose curve; tested in HEK293 cells; note: nearly all actives have a fitted effect of over 50% in size
HCV inhibitor – HCV inhibition | Huh7.5.1 HCVcc-Cre infection, luciferase reporter, 44 h | Potency, µM (series often up to 41.8 µM), for the others: at the highest dose activity change, negative = inhibition, actives largely listed as inhibitors | hit rate 3.4% among 340,000 | AID 651820; active = well fitted inhibition curve with a large enough effect; inconclusive = small, poorly fitted or top-dose-only effect, or another doubt; inactive = no such curve, though single readings can be large or run the other way
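Luciferase read-out (15 sec integration) after a 15 min room-temperature substrate step quantifies HCVcc-Cre infection. Cells, 1,000 per well, had compound added 4 h post-plating, then virus at ~0.5 moi, and were cultured 44 h.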
FMDV antiviral – blocks foot and mouth disease virus | FMDV antiviral cell-based qHTS | Potency, µM (top dose mostly 57.9 µM), for inactives: top-dose activity change, negative = inhibition, actives largely listed as inhibitors | hit rate 1.2% among 410,000 | AID 1159524; calls by dose curve; tested in HEK293T cells; note: read-out not given here; nearly all actives have a fitted effect of over 45% in size
Marburg entry inh – blocks Marburg virus binding to or entry into cells | AID 540276 | Potency, µM (titrated, usually from 37.8 µM), for the others: at the top dose activity change, negative = inhibition, most hits filed as inhibitors | hit rate 1.8% among 300,000 | Marburg virus pseudotyped entry inhibition, cell reporter; calls by dose curve; tested in HEK293 cells
VACV mCherry inh – vaccinia inhibition (mCherry reporter). Potency, µM (top dose mostly 36.5 µM), without a hit: at the top dose activity change, negative = inhibition, hits mostly inhibitors. Vaccinia virus mCherry reporter infection, fluorescence. hit rate 0.63% among 310,000. AID 720579; calls by dose curve; tested in A549 cells; note: nearly all actives have a fitted effect of over 35% in size
VACV Venus inh – vaccinia inhibition (Venus reporter) | Vaccinia virus Venus reporter expression, fluorescence | Potency, µM (highest dose often 36.5 µM), without a hit: at the highest dose activity change, negative = inhibition, most hits filed as inhibitors | hit rate 0.46% among 330,000 | AID 720580; calls by dose curve; tested in A549 cells; note: nearly all actives have a fitted effect of over 30% in size
The depositor's hits bear a star; i = inactive; ? = inconclusive; · = no result given; [ ] = dose if it differs, or a comment. The list is not random: actives were taken first. Their share in the collection is about 5.3%. % is set by controls: 0 for no effect and ±100 for the full control effect; potency is the fitted concentration of half-maximal effect.

SMILES | Lassa entry inh | HCV inhibitor | FMDV antiviral | Marburg entry inh | VACV mCherry inh | VACV Venus inh
O=C(CCc1nc(-c2ccc(F)cc2)no1)Nc1cccc(C(=O)NC2CC2)c1 | · | 14µM* | 40µM* | · | · | ·
Cc1ccc(S(=O)(=O)N2CCC(=O)N(C(COCc3cccc(C)c3)C(C)C)CC2)cc1 (centres undefined) | -11% | ? | -28% | -20% | -6% | -21%
CCCc1cc(-c2[nH]ncc2-c2ccc(C(=O)OCC)o2)c(O)cc1O | -17% | ? | · | ? | ? | ?
COCCCNC(=O)CN1C(=O)c2cccnc2Sc2ccccc21 | ? | · | -5% | · | 9% | -2%
CCc1nccc2c1nc(-c1nonc1N)n2CC | 25µM* | · | · | · | · | ·
C=C(C)C(=O)C=Cc1ccc(Br)cc1 | · | · | · | 6%[14.2 µM] | · | ·
CCOC(=O)C1CCN(Cc2ccc(OC)cc2OC)CC1 | -12% | -4% | ? | -3% | · | ·
O=C(CCC(=O)c1cccs1)NCc1cccc(C(F)(F)F)c1 | -10% | 24% | 6% | 10% | -19% | -21%
Cc1cc(C)n(CCc2nc3c4ccccc4nc(N4CCN(c5ccccc5)CC4)n3n2)n1 | · | · | -3% | -11%[46.1 µM] | -20% | -5%
CCCn1c(C)cc(C(=O)Cn2nnc3ccccc3c2=O)c1C | ? | 24% | 0% | 14µM* | i | -6%
O=C(O)[C@@H]1CC(=O)n2c(nc3ccccc32)S1 | · | · | · | 1% | · | ·
Cn1ccc(C(=O)OCC(=O)Nc2cccc(Cl)c2)n1 | 2% | 16% | 16% | 8%[46.1 µM] | i | -3%
Cc1oc2ncn(C)c(=O)c2c1C(=O)NCCCN1CCCCC1C (centres undefined) | 29%[46.1 µM] | · | 2% | · | -10% | -2%
COc1ccc(NS(=O)(=O)c2ccc(C(=O)N3CCN(Cc4ccccc4)CC3)cc2)cc1 | · | 11µM* | ? | · | -22% | -26%
CCOC(=O)C1=CN(Cc2cccc(F)c2)S(=O)(=O)N(CC)C1c1cccc(OC)c1 (centres undefined) | · | 5% | 3% | · | -22% | -11%
CCC(C)N1C(=O)/C(=C\c2cc3c4c(c2)CCCN4CCC3)C(=O)NC1=S (centres undefined) | 5% | -22% | 32µM* | 1% | 4% | 8%
CCN(CC)CC(C)(C)C(=O)/C=C/c1ccc(/C=C/C(=O)C(C)(C)CN(CC)CC)cc1 | 3.5µM* | 2.2µM* | 3.5µM* | 1.4µM* | ? | 11µM*
Cc1occc1C(=O)Nc1cccc(-c2nc(CNC(=O)c3cc(-c4ccccc4)n[nH]3)c(C)o2)c1 | · | · | -1% | · | -24% | -23%
Cc1ccc2c(c1)c(/C=C/c1cc[n+](C)cc1)c(C)n2C | · | 10µM* | ? | · | -23% | i
CCOc1cc(Br)cc(/C=N/NC(=O)c2cccnc2)c1O | ? | ? | ? | ? | 7.1µM* | ?
CCc1nc(N)nc(N)c1-c1ccc(N(C)Cc2ccccc2)c([N+](=O)[O-])c1 | ? | ? | 22µM* | 0.89µM* | ? | 1µM*
O=c1c2ccccc2nc(-c2ccccc2)n1Cc1ccc(Cl)cc1 | -9% | -6% | -9% | -19% | -13% | -12%
COc1ccc(C=CN(CCc2ccc(OC)c(OC)c2)C(=O)c2ccccn2)cc1 | · | · | · | -11%[14.2 µM] | · | ·
CCOC(=O)c1sc(NC(=O)CN2C(=O)NC3(CC(C)CC(C)(C)C3)C2=O)cc1C (centres undefined) | -10%[46.1 µM] | 11µM* | -17% | ? | ? | ?
O=c1[nH]c(-c2ccccn2)nc2ccccc12 | ? | ? | -15% | ? | · | -17%
CCSc1nc2ccccc2n1CC(N)=O | -1% | -3% | -17% | 16% | · | ·
CCOc1cc2[nH]c(=S)n(Cc3ccc(C(=O)NCC(OC)OC)cc3)c(=O)c2cc1OCC | -19% | -14% | -6% | -20% | · | ·
N#Cc1cccc(NC(=O)N2CC[C@@]3(CCCN(C(=O)c4cnccn4)C3)C2)c1 | · | · | -8% | · | · | ·
